Methyltransferases – Primary Screen for Target Class Profiling of Small Molecule Inhibitors of Methyltransferases; purified enzyme, MTase-Glo SAH luminescence; hits give low values; calls only at 40 µM; actives 3.9% (n = 25,000); call rule not given here
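Each enzyme was reacted with SAM and its substrate, with compounds tested once at 40 uM; SAH formed was read by MTase-Glo luminescence.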
* = called active by the depositor; i = inactive; + = active, no number. Shown is part of a subset that was picked to be rich in hits. % is set by controls: 0 for no effect and ±100 for the full control effect.

SMILES	Methyltransferases
COc1c(O)cc2c(c1O)C(=O)O[C@H](C)[C@H]2O	+
COCCCNC(=O)C1(C)Cn2nc(-c3ccccc3)cc2C(=O)N1c1cc(OC)cc(OC)c1 (configuration not stated)	i
COc1ccccc1N1CCN(S(=O)(=O)c2cc3c(cc2Cl)n(C)c(=O)n3C)CC1	i
CCCn1c(=O)c2ccc(Cl)cc2n2c(=O)n(CC(=O)Nc3cc(OC)cc(OC)c3)nc12	i
CCC(C)NC(=O)c1ccc2c(=O)n(C(C)C)c3nn(CC(=O)NCc4ccc(F)cc4)c(=O)n3c2c1 (configuration not stated)	i
CC(C)[C@H](C(=O)Nc1ccc(C(=O)NO)cc1)c1ccccc1	+
CCOc1ccc2cc(-c3nnc(Nc4ccccc4)s3)c(=O)oc2c1	i
CCCCN(CC)CCN1C(=O)c2ccc(-c3ccco3)n2CC1(C)C(=O)NC1CCCCCC1 (configuration not stated)	i
NC(=O)c1ccccc1Nc1ccnc(Nc2cccc(O)c2)n1	+
COc1cc(/C=C/C(=O)O[C@@H]2C[C@@](O)(C(=O)O)C[C@@H](O)[C@@H]2O)ccc1O	i
CCCn1c(=O)c2ccc(C(=O)NC(C)CC)cc2n2c(SCC(=O)Nc3ccc(C)cc3)nnc12 (configuration not stated)	i
CCn1c(=O)c(-c2ccc(-c3cncs3)cc2Cl)cc2cnc(Nc3ccc(N4CCN(C)CC4)cc3)nc21	i
CC1CCC(NC(=O)C2(C)Cn3c(ccc3-c3ccccc3)C(=O)N2CCC2=CCCCC2)CC1 (configuration not stated)	i
Cc1cc(O)c(-c2ccc([C@@H](C)CN(C)C)cc2)c2c1[nH]c(=O)c1sccc12	+
CN1CCc2cccc3c2C1Cc1ccc(O)c(O)c1-3 (configuration not stated)	+
CC1=CCC[C@@H]2[C@](CCc3ccoc3)(C(=O)O)[C@H](C)CC[C@@]12C	i
O=C(CSc1nnc2n(CCc3ccccc3)c(=O)c3ccccc3n12)NCc1ccccc1	i
CC12CCC3C1C(c1c(cc(O)c(C(=O)c4ccccc4)c1O)O2)C3(C)C (configuration not stated)	+
Cc1ccccc1-c1cc(O)c2c(c1)CN(C(=O)C1CCNCC1)CCO2	i
COC(=O)c1ccc(OC)cc1O[C@@H]1O[C@H](CO[C@@H]2OC[C@@H](O)[C@H](O)[C@H]2O)[C@@H](O)[C@H](O)[C@H]1O	i
CC1C(OC(=O)c2ccccc2)C(O)C2C(C(=O)O)=COC(OC3OC(CO)C(O)C(O)C3O)C12 (configuration not stated)	i
Cc1cccc(N(C)S(=O)(=O)c2ccc3[nH]c4c(c3c2)CCCC4)c1	i
c1ccc(CCNc2nc3c(-c4ccccc4)nnn3c3ccccc23)cc1	i
C[C@H](Nc1cc2c(-c3ccc4c(c3)OCO4)noc2cn1)c1ccccc1	+
COC(=O)CCC(=O)OC[C@]1(C)CCC[C@@]2(C)C3CC[C@]4(C)C=CC3(CCC12)C4 (some centres not stated)	i
SMILES	Methyltransferases
CCN(CC)CCNC(=O)CCc1nnc2n(Cc3ccccc3)c(=O)c3ccccc3n12	i
Cc1ccccc1NC(=O)N1Cc2c(sc3c2CCCC3)-n2cccc2C1c1cccc(F)c1 (configuration not stated)	i
O=C(Nc1ccc([N+](=O)[O-])cc1Cl)c1cc(Cl)ccc1O	i
CCCn1nc(CNC(=O)Cc2ccc(F)cc2)c2ccccc21	i
Cc1ccc(NC(=O)N2Cc3c(sc4c3CCCC4)-n3cccc3C2c2ccc(F)cc2)cc1 (configuration not stated)	i
NC(=O)CN1C(=O)[C@@H]2CN(C(=O)c3cccs3)CCN2C1=O	i
O=C1NC(Cc2c[nH]c3ccccc23)C(=O)NC1Cc1c[nH]c2ccccc12 (configuration not stated)	i
CCOC(=O)c1cc2n(n1)CC(C)(C(=O)NC1CCCCC1)N(c1ccc(C)cc1Cl)C2=O (configuration not stated)	i
COc1cc(N2CCOCC2)ccc1NC(=O)c1csc(-c2cccnc2)n1	i
Cc1oc(C(O)c2ccccc2)nc1C(=O)Nc1ccc(C(=O)Nc2ccccc2)cc1 (configuration not stated)	i
O=c1c(-c2ccc(O)cc2)coc2cc(O)cc(O)c12	i
Cc1noc(C)c1[S+](=O)([O-])N1CC(Oc2ccc(F)cc2F)C1	i
COc1cccc(C(=O)NCCN2CCN(c3ccc(Cl)cc3)CC2)c1	i
CCc1ccc(NS(=O)(=O)c2cc3[nH]c(=O)[nH]c3cc2C)cc1	i
COc1ccc(N2C(=O)CSc3c(c4ccccc4n3C)C2C(=O)NCc2ccccc2)cc1OC (configuration not stated)	i
COc1ccc(S(=O)(=O)NCC2Cn3cccc3C(=O)N2Cc2ccccc2)cc1 (configuration not stated)	i
Cn1c2ccc(NC(=O)c3ccccc3)cc2c(=O)n2nc(C(=O)O)cc12	i
COc1cccc(CNC(=O)c2c(C)noc2-c2ccccc2OC)c1	i
COc1cccc(CN2C(=O)c3cc4sccc4n3CC2(C)C(=O)NC2CCCC2)c1 (configuration not stated)	i
CN(C)[C@@H]1CCc2[nH]c3ccc(NC(=O)c4ccc(F)cc4)cc3c2C1	+
Cc1ccc(C)c(N2CCN(C(=O)CCc3nnc4n(CCC(C)C)c(=O)c5ccccc5n34)CC2)c1	i
CCOC(=O)c1cc2n(n1)CC(C)(C(=O)NC1CCCCCC1)N(c1cc(C)ccc1C)C2=O (configuration not stated)	i
Nc1nc(F)nc2c1ncn2[C@@H]1O[C@H](CO)[C@@H](O)[C@@H]1O	i
CCOC(=O)Cn1cccc1-c1nc(-c2ccc(OC)cc2)c(-c2ccc(OC)cc2)s1	+
OCC(O)c1cc2n(n1)CCN(Cc1ccccc1Cn1cccn1)C2 (configuration not stated)	i
SMILES	Methyltransferases
CSc1cccc(NC(=O)N2CCn3cccc3C2C(C)C)c1 (configuration not stated)	i
COc1ccc(OC)c(N2C(=O)c3cc4ccc(OC)cc4n3CC2(C)C(=O)NC2CCCCC2)c1 (configuration not stated)	i
CC1(C)CCC(c2ccc(Cl)cc2)=C(CN2CCN(c3ccc(C(=O)NS(=O)(=O)c4ccc(N[C@H](CCN5CCOCC5)CSc5ccccc5)c(S(=O)(=O)C(F)(F)F)c4)cc3)CC2)C1	+
CCc1cc2c(cc3n2CC(C)(C(=O)NC2CCC(C)CC2)N(Cc2ccccc2C)C3=O)s1 (configuration not stated)	i
CC(=O)O[C@@H]1[C@@H](OC(C)=O)[C@H](C)O[C@@H](O[C@H]2[C@@H]3C=CO[C@@H](O[C@@H]4O[C@H](CO)[C@@H](O)[C@H](O)[C@H]4O)[C@@H]3[C@@]3(CO)O[C@@H]23)[C@@H]1OC(=O)/C=C/c1ccccc1	i
CC1CCC(NC(=O)C2(C)Cn3c(ccc3-c3ccco3)C(=O)N2Cc2ccccc2F)CC1 (configuration not stated)	i
CC(C)(C)c1cc(/C=C(\C#N)C(N)=S)cc(C(C)(C)C)c1O	+
COc1ccc(C)cc1NS(=O)(=O)c1ccc2[nH]c3c(c2c1)CCCC3	i

Bioassay records (PubChem)
